This is part of a sample that, as a whole, favours compounds with a hit. Of some 83,000 tested, about 20% had one in any assay.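 48-hour exposure, single concentration, 96-well plates; percent growth endpoint where 0 means no net growth. Active: below 10.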 A number with no mark means an inactive call. Calls of active or inactive are those of the source.

Some test systems named below: HT29 colon; SNB-75 CNS; SNB-19 CNS; U251 CNS; PC-3 prostate; SK-MEL-5 melanoma; UACC-62 melanoma; SK-MEL-28 melanoma; LOX IMVI melanoma.
What all share (experiment): NCI-60 one-dose screen, 48 h (100 = growth as untreated, 0 = no growth, -100 = all killed)
What all share (conditions): 10 µM unless noted

As for `O=C1NC(c2ccc(Cl)c(Cl)c2)=C/C1=C\c1ccccc1`, the growth in the test on HT29 colon is 87.7%; in the test on SNB-75 CNS it was 63.1%; in the test with SNB-19 CNS, 80%; with U251 CNS, 46.1%; with PC-3 prostate, 79.2%; in the test on SK-MEL-5 melanoma, 97.3%. For the same compound, the growth with UACC-62 melanoma was 86.7%; in the test with SK-MEL-28 melanoma it was 104%.

As to `O=C(O)/C(=C/c1ccc(O)cc1)c1ccccc1`, the growth with HT29 colon is 104%; with SNB-75 CNS it was 88.4%; in the test with SNB-19 CNS it was 99.7%; in the test with U251 CNS, 93.7%; in the test with PC-3 prostate, 90.4%; in the test on SK-MEL-5 melanoma, 95.5%. Further, the results for the growth in the test with UACC-62 melanoma and with SK-MEL-28 melanoma were 107% and 102%, respectively.

For the compound `O=[N+]([O-])c1cc(S(=O)(=O)c2ccc(F)c([N+](=O)[O-])c2)ccc1F`, the growth is 97% in the test on HT29 colon; 97.2% in the test with SNB-75 CNS; 106% in the test with SNB-19 CNS; 62.8% in the test with U251 CNS; 107% in the test on PC-3 prostate; 106% with SK-MEL-5 melanoma. Besides, the growth is 105% with UACC-62 melanoma and 110% in the test with SK-MEL-28 melanoma.

Turning to `COC(=O)[C@]12CC[C@@H](C(=O)/C=C/c3cccnc3)[C@@H]1[C@H]1CC[C@@H]3[C@@]4(C)C/C(=C/c5cccnc5)C(=O)C(C)(C)[C@@H]4CC[C@@]3(C)[C@]1(C)CC2`, the growth with HT29 colon is -45.5% (active); in the test with SNB-75 CNS, -98.7% (active); with SNB-19 CNS it was -87.6% (active); in the test with U251 CNS, -87.9% (active); in the test on PC-3 prostate, -14.1% (active); with SK-MEL-5 melanoma it was -98.9% (active). Besides, the growth in the test with UACC-62 melanoma is -67.9% (active); in the test with SK-MEL-28 melanoma it was -96.3% (active).

As for `Cc1ccnc2c(OCc3ccccc3)cccc12`, the growth with HT29 colon is 99.4%; in the test on SNB-75 CNS, 95.4%; in the test on SNB-19 CNS it was 100%; in the test with U251 CNS it was 92.7%; in the test with PC-3 prostate, 96.8%; in the test with UACC-62 melanoma, 85.8%. In addition, the figures for the growth with LOX IMVI melanoma and in the test on SK-MEL-28 melanoma were 87.4% and 95.6%, respectively.

Turning to `C=C(C)[C@@H]1CC[C@]2(/C=N/Nc3ccncc3)CC[C@]3(C)[C@H](CC[C@@H]4[C@@]5(C)CCCNC(C)(C)[C@@H]5CC[C@]43C)[C@@H]12`, the growth in the test on HT29 colon is 18.6%; in the test with SNB-75 CNS, 90.5%; in the test with SNB-19 CNS, 94.7%; with U251 CNS it was 67.9%; with PC-3 prostate, 47.3%; in the test on SK-MEL-5 melanoma, 81.7%. The growth with UACC-62 melanoma is 88.1%; in the test on SK-MEL-28 melanoma it was 95.4%.

On to `Cc1nn(-c2ccc(Br)cc2)c2nc3[nH]c(=O)[nH]c(=O)c3nc12`, for which the growth in the test with HT29 colon was 101%; in the test on SNB-75 CNS it was 74.6%; in the test on U251 CNS it was 101%; with PC-3 prostate, 111%; with SK-MEL-5 melanoma, 100%; with UACC-62 melanoma, 102%. In addition, the growth in the test on SK-MEL-28 melanoma is 91.2%.

As for `Cc1[c-]onc1C.Cc1[c-]onc1C.[Ag].[Ag].[NH-]S(=O)(=O)c1ccc(N=Nc2cc(N=Nc3ccc(S([NH-])(=O)=O)cc3)c3c(NC(=O)C(Cl)Cl)cccc3c2OC(=O)C(Cl)Cl)cc1`, the growth in the test on HT29 colon is 78.3%; with SNB-75 CNS, 44.8%; in the test on U251 CNS, 82.7%; with PC-3 prostate it was 47.1%; in the test on UACC-62 melanoma, 85.9%; in the test with LOX IMVI melanoma it was 81.4%. In the test with SK-MEL-28 melanoma, the growth was 86.4%.

Turning to `CC1=CC(=O)N(c2cccc3c(N4C(=O)C=C(C)C4=O)cccc23)C1=O`, the growth with HT29 colon is 18%; in the test with SNB-75 CNS it was 74.1%; in the test on SNB-19 CNS, 102%; with U251 CNS, 83.9%; in the test with PC-3 prostate it was 94.8%; in the test with SK-MEL-5 melanoma, 105%. Further, the figures for the growth in the test with UACC-62 melanoma and in the test on SK-MEL-28 melanoma were 94.5% and 103%, respectively.

With `Fc1cccc(-c2[nH]nc3nc(Nc4cccnc4)sc23)c1`, the growth is 14.5% with HT29 colon; 47.5% in the test on SNB-75 CNS; 40.2% in the test on SNB-19 CNS; 38.6% in the test on U251 CNS; 33.1% in the test with PC-3 prostate; 33% in the test on SK-MEL-5 melanoma. Besides, the growth with UACC-62 melanoma was 57.2%; in the test with SK-MEL-28 melanoma, 68.6%.

As to `C=C1C(=O)O[C@H]2[C@H]1CC/C(COC(=O)N[C@H](Cc1c[nH]c3ccccc13)C(=O)OC)=C\CC[C@@]1(C)O[C@@H]21`, the growth with HT29 colon was 14.9%; with SNB-75 CNS, 82%; with SNB-19 CNS it was 66.7%; in the test on U251 CNS it was 72.7%; in the test with PC-3 prostate it was 57.3%; in the test with SK-MEL-5 melanoma, 39%. Besides, the growth with LOX IMVI melanoma was 13.7%; in the test with SK-MEL-28 melanoma it was 9.69% (active).

Take `CN(C)c1ccc(C(=O)c2ccc(N(C)C)c(N)c2)cc1N`: the growth in the test with HT29 colon was 9.95% (active); in the test with SNB-75 CNS, -11.3% (active); with SNB-19 CNS, 45.3%; in the test on U251 CNS, 34.4%; in the test on SK-MEL-5 melanoma, 3.25% (active); with LOX IMVI melanoma, 53.9%. The growth with SK-MEL-28 melanoma is 61.9%.

On to `COc1cnc2c(c1)C(=O)c1c-2n(CCCNC2=NCCS2)c(=O)c2cc([N+](=O)[O-])ccc12`, for which the growth is -42.4% (active) in the test on HT29 colon; 23.7% in the test with SNB-75 CNS; 27.2% in the test on SNB-19 CNS; -83.9% (active) in the test on U251 CNS; -48.1% (active) with PC-3 prostate; -41% (active) with SK-MEL-5 melanoma. Further, the growth was -91.3% (active) in the test with LOX IMVI melanoma and -35.9% (active) with SK-MEL-28 melanoma.

Turning to `CCN1CCN(C(=O)[C@@]2(C)CC[C@]3(C)CC[C@]4(C)C(=CC(=O)[C@@H]5[C@@]6(C)CC[C@H](OCCC#N)C(C)(C)[C@@H]6CC[C@]54C)[C@@H]3C2)CC1`, the growth in the test with HT29 colon is 42.6%; in the test on SNB-75 CNS, 59.9%; in the test with SNB-19 CNS it was 103%; with U251 CNS, 64.2%; with SK-MEL-5 melanoma, 90.2%; in the test on UACC-62 melanoma, 87.1%. Also, in the test with SK-MEL-28 melanoma, the growth was 67.7%.

In the case of `Cc1cc(Cl)nc(N(CCCNc2ccnc3cc(Cl)ccc23)Cc2ccco2)n1`, the growth in the test with HT29 colon was 8.64% (active); with SNB-75 CNS it was 59.6%; in the test with SNB-19 CNS it was 31.5%; in the test on U251 CNS, 26.9%; in the test with PC-3 prostate, 5.4% (active); in the test with SK-MEL-5 melanoma, -82.6% (active). Further, the results for the growth with LOX IMVI melanoma and with SK-MEL-28 melanoma were 10.7% and 16.1%, respectively.

Source of the values: PubChem BioAssay (NCI).
